Read-out in assay [1]: serum amyloid A (SAA), SAA1 (gene 6288)
Nature of the assay: BSK_CASM3C_SAA: BioMAP Diversity Plus: CASM3C Assay for serum amyloid A (SAA) Biomarker Activity (AID 2283049).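 Note: SAA protein level quantified by ELISA.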 The following applies: primary human coronary artery smooth muscle cells; actives raise or lower the signal.

Assay [2] is described as follows: BSK_CASM3C_SRB: Viability Assessment in the BioMAP Diversity Plus: CASM3C Assay (AID 2283050).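 Note: cells exposed to compound for 24 h.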 The note with it: primary human coronary artery smooth muscle cells.
Read-out in assay [3]: Thrombomodulin, THBD (gene 7056)
Nature of the assay: BSK_CASM3C_Thrombomodulin: BioMAP Diversity Plus: CASM3C Assay for Thrombomodulin Biomarker Activity (AID 2283051).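 Note: thrombomodulin protein level measured by ELISA 24 h after dosing.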 The following applies: primary human coronary artery smooth muscle cells; actives raise or lower the signal.

Read-out in assay [4]: Tissue Factor, F3 (gene 2152)
The assay is described as follows: BSK_CASM3C_TissueFactor: BioMAP Diversity Plus: CASM3C Assay for Tissue Factor Biomarker Activity (AID 2283052).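 Note: cell surface tissue factor protein level read by ELISA.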 The note with it: primary human coronary artery smooth muscle cells; actives raise or lower the signal.

Read-out in assay [5]: Interferon-gamma inducible Protein 10 (IP10), CXCL10 (gene 3627)
Nature of the assay: BSK_hDFCGF_IP10: BioMAP Diversity Plus: hDFCGF Assay for Interferon-gamma inducible Protein 10 (IP10) Biomarker Activity (AID 2283053). The following applies: primary human foreskin fibroblasts; actives raise or lower the signal. The procedure, abridged: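 Chemical-treated human skin fibroblasts (primary) were sampled at 24 h for IP-10 by ELISA. Both increases and decreases relative to DMSO were scored.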

Read-out in assay [6]: Urokinase-type plasminogen activator receptor (uPAR), PLAUR (gene 5329)
The assay is described as follows: BSK_CASM3C_uPAR: BioMAP Diversity Plus: CASM3C Assay for Urokinase-type plasminogen activator receptor (uPAR) Biomarker Activity (AID 2283054).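 Note: cell-surface uPAR protein level quantified by ELISA.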 The note with it: primary human coronary artery smooth muscle cells; actives raise or lower the signal.

Read-out in assay [7]: Vascular cell adhesion molecule 1 (VCAM1), VCAM1 (gene 7412)
Nature of the assay: BSK_CASM3C_VCAM1: BioMAP Diversity Plus: CASM3C Assay for Vascular cell adhesion molecule 1 (VCAM1) Biomarker Activity (AID 2283055).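 Note: VCAM-1 protein level quantified by ELISA on the cells.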 The note with it: primary human coronary artery smooth muscle cells; actives raise or lower the signal.

Read-out in assay [8]: Collagen III, COL3A1 (gene 1281)
The assay is described as follows: BSK_hDFCGF_CollagenIII: BioMAP Diversity Plus: hDFCGF Assay for Collagen III Biomarker Activity (AID 2283056). The note with it: primary human foreskin fibroblasts; actives raise or lower the signal. The procedure, abridged: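 Cells: human foreskin fibroblasts, primary. Dosing followed by 24 h incubation, then ELISA for collagen III. Both increases and decreases scored relative to DMSO.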

Read-out in assay [9]: Epidermal growth factor receptor (EGFR), EGFR (gene 1956)
Nature of the assay: BSK_hDFCGF_EGFR: BioMAP Diversity Plus: hDFCGF Assay for Epidermal growth factor receptor (EGFR) Biomarker Activity (AID 2283057). The note with it: primary human foreskin fibroblasts; actives raise or lower the signal. The gist of the method:
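Cell-based multiplexed assay in primary human foreskin fibroblasts. EGFR is read by ELISA 24 h after treatment and compared with DMSO controls.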

Read-out in assay [10]: Interleukin-8 (IL8), CXCL8 (gene 3576)
Nature of the assay: BSK_hDFCGF_IL8: BioMAP Diversity Plus: hDFCGF Assay for Interleukin-8 (IL8) Biomarker Activity (AID 2283058). The following applies: primary human foreskin fibroblasts; actives raise or lower the signal. The gist of the method: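 IL-8 levels from compound-treated primary human fibroblasts were read by ELISA at 24 h, with DMSO serving as baseline for bidirectional fitting.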

Assay [11] can be described thus: BSK_hDFCGF_Proliferation: Cell Proliferation Assessment in the BioMAP Diversity Plus: hDFCGF Assay (AID 2283059).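 Note: curves fitted for both rise and fall of signal versus DMSO baseline.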 The note with it: primary human foreskin fibroblasts. The procedure, abridged:
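This proliferation readout used SRB total-protein staining of human foreskin fibroblasts […], normalized to DMSO with bidirectional curve fitting.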

Read-out in assay [12]: Macrophage colony-stimulating factor (MCSF), CSF1 (gene 1435)
Nature of the assay: BSK_hDFCGF_MCSF: BioMAP Diversity Plus: hDFCGF Assay for Macrophage colony-stimulating factor (MCSF) Biomarker Activity (AID 2283060). The note with it: primary human foreskin fibroblasts; actives raise or lower the signal. The procedure, abridged: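 M-CSF levels, determined by ELISA, are taken at 24 h after dosing human skin fibroblasts. Responses in either direction are fitted with DMSO serving as the baseline.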

A short description of assay [13]: BSK_hDFCGF_SRB: Viability Assessment in the BioMAP Diversity Plus: hDFCGF Assay (AID 2283061).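 Note: cells exposed to compound for 24 h before the read.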 The note with it: primary human foreskin fibroblasts. The gist of the method:
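Cells were dosed with test chemical, cultured 24 h, fixed with 10% TCA, then stained with 0.1% SRB and read at 560 nm. The fibroblasts were human foreskin primary cells, and DMSO served as baseline.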

Read-out in assay [14]: TIMP metallopeptidase inhibitor 1 (TIMP1), TIMP1 (gene 7076)
The assay is described as follows: BSK_hDFCGF_TIMP1: BioMAP Diversity Plus: hDFCGF Assay for TIMP metallopeptidase inhibitor 1 (TIMP1) Biomarker Activity (AID 2283062). The following applies: primary human foreskin fibroblasts; actives raise or lower the signal. The procedure, abridged:
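Fibroblasts from human foreskin are treated with test chemical and harvested at 24 h. TIMP-1 is quantified by ELISA, and gain or loss of signal is scored against DMSO.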

Read-out in assay [15]: Monokine induced gamma interferon (MIG), CXCL9 (gene 4283)
The assay is described as follows: BSK_hDFCGF_MIG: BioMAP Diversity Plus: hDFCGF Assay for Monokine induced gamma interferon (MIG) Biomarker Activity (AID 2283063). The note with it: primary human foreskin fibroblasts; actives raise or lower the signal. The gist of the method:
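MIG signal, determined by ELISA, reflects 24 h chemical exposure of human skin primary fibroblasts. DMSO serves as negative control and baseline.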

Read-out in assay [16]: Matrix Metallopeptidase 1 (MMP1), MMP1 (gene 4312)
The assay is described as follows: BSK_hDFCGF_MMP1: BioMAP Diversity Plus: hDFCGF Assay for Matrix Metallopeptidase 1 (MMP1) Biomarker Activity (AID 2283064). The following applies: primary human foreskin fibroblasts; actives raise or lower the signal. The procedure, abridged:
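ELISA read-out of MMP1 from human foreskin fibroblasts (primary skin cells), 24 h post-dose. Gain or loss of signal was fitted bidirectionally versus DMSO negative control; cytotoxicity was checked by SRB in parallel cultures.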

Read-out in assay [17]: Vascular cell adhesion molecule 1 (VCAM1), VCAM1 (gene 7412)
Nature of the assay: BSK_hDFCGF_VCAM1: BioMAP Diversity Plus: hDFCGF Assay for Vascular cell adhesion molecule 1 (VCAM1) Biomarker Activity (AID 2283065). The following applies: primary human foreskin fibroblasts; actives raise or lower the signal. The gist of the method: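 Cells are dosed, cultured for 24 h, then VCAM-1 is quantified by ELISA; signal increases and decreases are both fitted relative to DMSO.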

Read-out in assay [18]: Plasminogen activator inhibitor-1 (PAI1), SERPINE1 (gene 5054)
The assay is described as follows: BSK_hDFCGF_PAI1: BioMAP Diversity Plus: hDFCGF Assay for Plasminogen activator inhibitor-1 (PAI1) Biomarker Activity (AID 2283066). The following applies: primary human foreskin fibroblasts; actives raise or lower the signal. The gist of the method:
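Human skin fibroblast cultures receive chemical for 24 h before PAI-1 is measured by ELISA; signal changes are fitted bidirectionally against DMSO-treated wells.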

Read-out in assay [19]: Intercellular Adhesion Molecule 1 (ICAM1), ICAM1 (gene 3383)
Nature of the assay: BSK_KF3CT_ICAM1: BioMAP Diversity Plus: KF3CT Assay for Intercellular Adhesion Molecule 1 (ICAM1) Biomarker Activity (AID 2283067). The note with it: primary human keratinocytes with fibroblasts; actives raise or lower the signal. The gist of the method:
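Dose the keratinocyte/fibroblast co-culture, wait 24 h, measure ICAM-1 by ELISA, then fit increases or decreases against DMSO. Cytotoxicity is checked in parallel cultures by SRB total-protein staining.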

Read-out in assay [20]: Interferon-gamma inducible Protein 10 (IP10), CXCL10 (gene 3627)
Nature of the assay: BSK_KF3CT_IP10: BioMAP Diversity Plus: KF3CT Assay for Interferon-gamma inducible Protein 10 (IP10) Biomarker Activity (AID 2283068). The following applies: primary human keratinocytes with fibroblasts; actives raise or lower the signal. The procedure, abridged: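 Signal is secreted/surface IP-10 by ELISA in a human primary skin co-culture of keratinocytes and foreskin fibroblasts, taken 24 h post-dosing; DMSO served as negative control.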

SMILES strings stand for the structures. Calls of active or inactive are those of the source. Rule for the calls: active = hit-call score of the fitted dose curve at least 0.9, where 1 is the maximum; inactive = score below 0.9.

For `CCCCC(CC)CN1C(=O)C2C3C=CC(C3)C2C1=O` (stereo not given), the outcome in [1], in [2], in [3], in [4], in [6] and in assay [7] was inactive. Also, the outcome in assay [9], in [10], in [13], in assay [14], in [15] and in [17] was inactive. In addition, the result in assay [18] and in assay [19] was inactive. Further, the half-maximal activity concentration (AC50) in [5] was 3.97 µM (active); in assay [8] it was 30 µM (active); in assay [11], 29.6 µM (active); in assay [12], 20 µM (active); in [16], 16 µM (active); in assay [20], 20 µM (active).
In the case of `CCN(CC)C(=O)c1cccc(C)c1`, the result in assay [1], in assay [2], in [3], in [4], in assay [5] and in assay [6] was inactive. Also, the result in assay [7], in assay [8], in [10], in assay [11], in assay [12] and in assay [13] was inactive. In addition, the result in assay [14], in assay [15], in assay [16], in assay [17], in assay [18] and in assay [19] was inactive. Also, the result in assay [20] was inactive.
With `COC(=O)c1cccc(C)c1S(=O)(=O)NC(=O)Nc1nc(OCC(F)(F)F)nc(N(C)C)n1`, the outcome in assay [1], in assay [2], in [3], in [4], in assay [5] and in [6] was inactive. The result in assay [7], in [8], in assay [9], in [10], in assay [11] and in [12] was inactive. Also, the result in [13], in [14], in [16], in assay [17], in assay [18] and in assay [19] was inactive. Besides, in [20], the outcome was inactive.
Take `COc1nc(C)nc(NC(=O)NS(=O)(=O)c2ccccc2OCCCl)n1`: the result in [1], in assay [2], in assay [3], in assay [4], in assay [5] and in [6] was inactive. Also, the result in assay [7], in assay [8], in [9], in [10], in assay [11] and in [12] was inactive. Moreover, the result in assay [13], in [14], in assay [16], in [17], in assay [18] and in assay [19] was inactive. For the same compound, the result in assay [20] was inactive.
For `COCCO`, the outcome in assay [1], in [2], in assay [3], in assay [4], in assay [5] and in assay [6] was inactive. Further, the result in assay [7], in [8], in assay [10], in assay [11], in assay [12] and in assay [13] was inactive. In addition, the outcome in assay [14], in [15], in assay [16], in [17], in assay [18] and in [19] was inactive. Also, the outcome in [20] was inactive.
In the case of `CCC(O)=C1C(=O)CC(C(=O)O)CC1=O` (stereo not given), the outcome in assay [1], in [2], in [3], in assay [4], in assay [5] and in assay [6] was inactive. Also, the result in [7], in assay [8], in assay [9], in [10], in assay [11] and in assay [12] was inactive. The result in assay [13], in assay [14], in assay [16], in [17], in [18] and in assay [19] was inactive. For the same compound, the result in assay [20] was inactive.

Values taken from PubChem BioAssay (EPA / NIEHS).
